Compound activity as filed in PubChem.
MITF act – activators of MITF-driven TRPM1 promoter reporter, primary screen, cell-based, SK-MEL-5, luciferase, single point; SK-MEL-5 TRPM1-promoter luciferase, 24 h; % of positive control, neutral wells = 0; activation, % at 12.5 µM; hit rate 0.75% among 300,000;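 active means mean activation of at least 80% with every replicate also reaching 80%; inconclusive means mean reaches 80% but some replicate falls short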;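 further: 0% = neutral control wells and 100% = parthenolide positive control wells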
MITF TRPM1 inh – inhibitors of MITF-dependent TRPM1 promoter reporter, primary screen, cell-based, SK-MEL-5, single point, luciferase; SK-MEL-5 TRPM1 promoter luciferase, 24 h; inhibition, % at 12.5 µM; hit rate 0.83% among 330,000; AID 488899, 2010;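 active means mean inhibition across replicates of 60% or more, whatever share of single replicates reaches that level; inconclusive means some that reach 60%, reason not given; inactive means mean inhibition across replicates below 60%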
TROY NFkB inh – inhibitors of TROY-driven NF-kB signaling, primary screen, Q293 LMP1-TROYcd cells, NF-kB luciferase, uHTS; hit rate 0.98% among 360,000; Q293 LMP1-TROYcd NF-kB luciferase reporter, 4 h; inhibition, % at 10 µM; AID 1347056, 2019;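 active means compounds whose plate-normalised and pattern-corrected inhibition of the luciferase reporter signal at the single screening dose is 50% or more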
TWEAK-Fn14 inh – inhibitors of TWEAK-Fn14 signaling, primary screen, luciferase reporter cells, uHTS; TWEAK-stimulated Fn14 reporter cells, luciferase luminescence, 8 h; inhibition, % at 10 µM; hit rate 2% among 360,000; in the data active means inhibition above about 50%
LGR2 antag – inhibitors of bursicon-induced LGR2 CRE-luciferase signal, primary screen, cell-based, HEK293, CRE-luciferase reporter, bursicon stimulation; bursicon-stimulated, 4 h; Drosophila bursicon receptor LGR2 (rickets); hit rate 0.35% among 380,000; AID 720647, 2013; inhibition, % at 9.99 µM;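 active means drop in luminescence signal, shown as inhibition above about 50% in the replicate tests, limit read from the data, passing the limit was not always enough; inconclusive means probably only some replicates passing the limit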;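 further: agonist challenge used bursicon conditioned medium at about half maximal strength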
EBV LMP1 NFkB – EBV LMP1-driven NF-kappaB luciferase reporter inhibitors, primary screen, cell-based, luminescence, single point; LMP1-induced NF-kappaB luciferase reporter cells; inhibition, % at 12.5 µM; hit rate 0.69% among 350,000; AID 504558, 2011; in the data active means inhibition above about 41%; inconclusive means no clear call, values can overlap the other calls;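 further: 0% = neutral control wells and 100% = reference inhibitor control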
Numbers without * were called inactive; ? = inconclusive; nt = not tested or not shown. The list is not random: actives were taken first. Their share in the collection is about 3%.

SMILES	MITF act	MITF TRPM1 inh	TROY NFkB inh	TWEAK-Fn14 inh	LGR2 antag	EBV LMP1 NFkB
CC(C)C#Cc1cnc2c(c1)C(=O)N([C@H](C)CO)C[C@@H](C)[C@H](CN(C)Cc1ccccn1)O2	nt	nt	nt	nt	2.7	nt
COc1cc(OC)c(OC)cc1/C=C/c1cc(C(=O)O)c2ccccc2n1	10.0	2.3	-1.0	-6.4	5.6	6.5
O=C(Nc1nc2ccccc2[nH]1)c1ccccc1OC(F)F	-1.6	1.4	27.5	63.8*	33.2	8.0
CCN1CCN(Cc2ccc(NC(=O)c3cc(NC(=O)c4cc(-c5ccc(OC)cc5)n[nH]4)cc(OC)c3)cc2C(F)(F)F)CC1	-98.4	98.9*	-15.2	-96.6	2.2	-1.9
O=C(Nc1ccc(F)cc1)c1ccccc1	104.1*	-101.1	-55.6	-25.3	-21.1	-19.2
CCOc1ccccc1NC(=O)c1cc(C(=O)c2cc(Br)ccc2O)coc1=N	-16.6	16.9	59.4*	2.4	15.8	5.8
CCSc1nc2ccc(OC)cc2cc1C#N	76.6	-69.1	-71.1	-13.3	nt	77.6*
O=C(Nc1nccs1)c1ccc(-c2ccc([N+](=O)[O-])cc2)o1	40.3	-41.9	40.7	17.6	-18.3	-21.2
CCOc1ccc(-n2c(-c3ccccc3)c[n+]3c2CCCCC3)cc1	-59.2	63.0*	31.2	28.5	6.4	22.2
Fc1cccc(F)c1/C=N/Nc1ccccn1	12.5	-19.7	-75.9	-8.2	-40.2	-17.1
COc1ccccc1N1CCN(Cc2ccc(OC)c(OC)c2OC)CC1	nt	-1.8	5.5	-16.8	nt	4.5
C=CCn1c(SCCN2CCOCC2)nc2c1c(=O)[nH]c(=O)n2C	-6.6	8.7	1.3	2.0	nt	-7.5
CC[C@H](C)[C@@H](C(=O)NCCCCCCCCCCC(=O)N1CCN(C(=O)OC(C)(C)C)CC1)n1cc(CCCCCNC(=O)OC(C)(C)C)nn1	-59.3	64.9*	44.6	96.3*	26.8	19.5
O=C(NCC1CC1)[C@@H]1[C@@H](CO)[C@@H]2Cn3c(ccc(-c4ccccc4)c3=O)[C@@H]2N1Cc1cocn1	nt	nt	nt	nt	-16.4	nt
COc1ccc(CCNc2cc(C)nc3c(-c4ccccc4)cnn23)cc1OC	8.0	-10.9	-16.3	6.2	-19.7	19.0
C[C@H](NC(=O)C[C@@H]1C[C@H]2c3cc(NC(=O)C4CCC4)ccc3O[C@H]2[C@H](CO)O1)c1ccccc1	nt	nt	nt	nt	4.5	nt
O=C(CSc1ccc(Cl)cc1)NC1CCCc2ccccc21 (centres undefined)	4.5	-2.6	73.6*	-4.7	-13.2	2.9
O=C(C1CCCCC1)N1CCN=C1SCc1cccnc1	-8.5	6.2	15.2	4.9	13.1	15.0
Cc1ccc(NC(=S)Nc2cccc(S(=O)(=O)Nc3c(C)n(C)n(-c4ccccc4)c3=O)c2)cc1	-4.1	3.1	-21.9	3.0	-56.4	69.2*
COCC(=O)N1CCC2(CC1)CN(C(=O)CN1CCOCC1)[C@H](CO)c1c2c2ccc(OC)cc2n1C	nt	nt	nt	nt	-6.0	nt
Cc1nnc(N2CCCC(C(=O)NCc3ccccc3F)C2)c2nn(-c3ccccc3)c(C)c12 (centres undefined)	-29.3	31.6	24.7	-9.2	2.4	9.8
O=C(Nc1ccc(Cl)cc1)N[C@H]1CC[C@@H](CCn2cc(-c3ccccc3F)nn2)O[C@@H]1CO	nt	nt	nt	nt	-5.6	nt
O=C(Nc1nnc(SCc2ccc(F)cc2)s1)c1cccnc1Cl	5.1	-5.1	-24.9	6.7	-8.6	1.8
COCC(=O)Nc1ccc2c(c1)OC[C@@H](C)N(Cc1cccc(F)c1)C[C@H](C)[C@H](OC)CN(C)C2=O	nt	nt	nt	nt	1.9	nt
CC(=O)N(c1ccccc1C)C1CCCC1	16.7	-12.8	8.8	10.2	22.9	-1.7
SMILES	MITF act	MITF TRPM1 inh	TROY NFkB inh	TWEAK-Fn14 inh	LGR2 antag	EBV LMP1 NFkB
CC(C)NC(=O)N(C)C[C@@H]1Oc2ccc(NC(=O)C3CC3)cc2CC(=O)N([C@@H](C)CO)C[C@@H]1C	nt	nt	nt	nt	21.2	nt
Cc1ccsc1-c1nc(CSCC(=O)N2CCN(c3ccccc3)CC2)c(C)o1	-9.8	13.1	-0.6	10.1	5.4	81.2*
O=C1CCc2cc(OCCCCc3nnnn3C3CCCCC3)ccc2N1	-9.8	12.2	15.2	-42.4	nt	73.2*
COC(=O)C1CCCCN1C(=O)c1ccc2oc(Cc3ccccc3)nc2c1 (centres undefined)	107.9*	-108.2	-66.2	-38.8	-39.5	-30.8
CCS(=O)(=O)Nc1ccc2c(c1)C(=O)N(C)C[C@@H](OC)[C@@H](C)CN(Cc1nccs1)[C@H](C)CO2	nt	nt	nt	nt	-5.8	nt
CC(C)Nc1ccc(Nc2ccnc3cc4ccccc4cc23)cc1	-88.2	88.0*	48.4	-10.7	73.9*	-142.8
C[C@@H]1CN([C@@H](C)CO)C(=O)c2cccc(NS(=O)(=O)c3cn(C)cn3)c2O[C@H]1CN(C)Cc1ccncc1	nt	nt	nt	nt	6.8	nt
CCOc1ccc(/C=N/N(C)c2ccccc2)cc1OC	108.9*	-112.8	-71.1	-36.5	nt	-49.5
Cc1ccccc1-c1noc(-c2ccccc2F)n1	107.0*	-101.2	-67.4	-8.8	-47.1	-37.6
Cc1ccc(NC(=O)c2cc(S(=O)(=O)NCCC3=CCCCC3)ccc2F)cc1	12.5	-10.2	34.9	57.4*	25.6	-9.9
Cc1nn(-c2ccccc2)c(C)c1-c1ccccc1O	-1.9	1.8	-11.2	-12.4	nt	1.7
COCC(=O)N1CCCC(CNS(=O)(=O)c2ccc(OC)cc2)C1 (centres undefined)	-2.7	1.6	70.8*	-8.9	33.2	-1.2
CC(C)c1ccc(-n2nc3ccc(N)cc3n2)cc1	-16.8	16.5	5.0	50.8*	nt	-29.6
CC(C)c1cn(CC[C@H]2CC[C@@H](NC(=O)C3CC3)[C@H](CO)O2)nn1	nt	nt	nt	nt	-4.8	nt
CNc1ccc(/C=C2\COc3ccccc3C2=O)cc1[N+](=O)[O-]	30.6	-26.3	-67.1	5.9	nt	-13.6
COc1ccc(CCNc2nc(C)nc3c2oc2ccccc23)cc1OC	-5.9	7.8	53.3*	46.4	nt	17.3
Cc1ccc(S(=O)(=O)/N=C2\C(=O)c3ccccc3C([O-])=C2n2cc[n+](CCC(C)C)c2)cc1	-66.2	68.8*	3.4	2.5	nt	-1.0
CO[C@H]1CN(C)C(=O)c2cc(NS(=O)(=O)c3ccccc3)ccc2OC[C@@H](C)N(Cc2nccs2)C[C@H]1C	nt	nt	nt	nt	4.3	nt
Cc1csc(NC(=O)CN2C(=O)C3CC=CCC3C2=O)n1 (centres undefined)	-6.1	9.7	nt	73.4*	nt	-3.7
